Compounds with a hit are over-represented: about 3.3% of the library has one in this group of screens.
AmpC inh no detg: inhibitors of E. coli AmpC beta-lactamase without detergent; P00811; AmpC nitrocefin hydrolysis, absorbance 480 nm, 0.0001% Triton; Potency, µM (doses to about 57.1 µM), usual class: inhibitors; actives 0.52% (n = 330,000); AID 485341; also: nearly all actives have a fitted effect of over 20% in size
Target sequence (P00811 whole entry, looked up): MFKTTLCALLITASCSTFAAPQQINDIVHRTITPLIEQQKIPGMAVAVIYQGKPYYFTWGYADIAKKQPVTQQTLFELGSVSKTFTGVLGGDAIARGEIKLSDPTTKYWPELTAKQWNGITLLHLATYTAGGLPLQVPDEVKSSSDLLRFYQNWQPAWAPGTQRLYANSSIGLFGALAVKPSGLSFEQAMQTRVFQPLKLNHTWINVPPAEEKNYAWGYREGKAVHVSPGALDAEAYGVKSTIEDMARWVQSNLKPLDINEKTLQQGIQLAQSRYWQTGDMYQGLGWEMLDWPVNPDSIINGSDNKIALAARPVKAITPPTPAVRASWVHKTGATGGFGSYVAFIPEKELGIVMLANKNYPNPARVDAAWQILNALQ
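20 mM phosphate pH 7.0 + 0.01% (detergent screen) or 0.0001% Triton X-100; 5.3 nM AmpC reagent; cpd preinc 15 min RT; nitrocefin (800 uM stock) to start; A480 q20 s × 4 min; Activity was normalised to no-enzyme and no-compound control wells.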
Sm TGR inh: inhibitors of Schistosoma mansoni thioredoxin glutathione reductase | Q962Y6 | purified TGR, DTNB reduction, TNB absorbance 405 nm | Potency, µM (doses to about 114 µM), hits mostly inhibitors | actives 3% (n = 360,000) | AID 485364; also: nearly all actives have a fitted effect of over 60% in size
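First, TGR (20 nM dispensed) and NADPH were mixed with compound. Second, a 15 min room-temperature incubation followed. Third, further NADPH and then DTNB were added to start the reaction. Finally, TNB absorbance was monitored kinetically.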
AmpC inh detg: AmpC beta-lactamase inhibition with detergent present | P00811 | AmpC hydrolysis of nitrocefin, absorbance 480 nm, 0.01% Triton | Potency, µM (series often up to 114 µM), most hits filed as inhibitors | actives 0.041% (n = 370,000); also: nearly all actives have a fitted effect of over 25% in size
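AmpC (5.3 nM in the dispensed reagent) in 20 mM phosphate pH 7.0 with 0.01% (detergent screen) or 0.0001% Triton X-100 was preincubated with compounds for 15 min at room temperature. Nitrocefin was then added from an 800 uM solution, and hydrolysis was followed at 480 nm.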
A number is an active result; . = inactive; ? = inconclusive; / = not tested or not shown. Calls follow the shape of the dose curve; as a rule, active = well fitted curve in the direction sought with a large enough effect; inconclusive = small, poorly fitted or top-dose-only effect, or another doubt; inactive = no such curve, though single readings can be large; an effect the other way counts as inactive or inconclusive.

SMILES | AmpC inh no detg | Sm TGR inh | AmpC inh detg
CN1C(=O)CC(N2CCN(CCN=CC3=C(O)CC(C)(C)CC3=O)CC2)C1=O (stereo not drawn) | . | . | .
Cc1ccc(C)c(N2CCN(Cc3nnc(-c4ccc5c(c4)OCO5)o3)CC2)c1 | / | . | .
CCn1c(=S)sc2c(=O)n(CC(=O)Nc3ccccc3)c(C)nc21 | . | . | ?
CC(=O)[C@H]1[C@H]([C@H](O)[C@H](O)CO)O[C@](O)(C(=O)O)C[C@@H]1O | . | 13µM | ?
Cc1ccc(NC(=O)Cn2nc3c(cc2=O)CCCC3)cc1Cl | / | . | .
CCOc1ccccc1NC(=O)CCS(=O)(=O)c1ccc2c(c1)oc(=O)n2C | / | . | .
O=C(/C=C/c1ccc(Br)o1)Nc1nnc(C2CC2)s1 | . | 11.2µM | .
Cc1ccc(-c2nn(-c3cccc(F)c3)cc2CN2CCN(c3ccccn3)CC2)o1 | . | ? | .
COc1ccc(NS(=O)(=O)c2ccc3oc(=O)c4[nH]c(=O)c(=O)n(C)c4c3c2)cc1 | . | 50µM | .
COc1ccc(C(=O)CSc2nnc(-c3cc4ccccc4cc3O)n2Cc2ccco2)cc1 | . | ? | .
COC(=O)C(NC(=O)c1ccccc1C)(Nc1ncc(S(=O)(=O)c2ccc([N+](=O)[O-])cc2)s1)C(F)(F)F (stereo not drawn) | . | . | ?
CC(=O)Nc1nonc1-c1nnc(SCC(=O)Nc2cc(C)ccc2C)n1-c1ccccc1 | / | . | .
CCOC(=O)c1cnc2c(ccc3ccccc32)c1Nc1ccc(C(C)=O)cc1 | / | . | .
COc1ccccc1C(=O)C1CCCN(C(=O)c2ccccc2C(C)=O)C1 (stereo not drawn) | . | . | ?
COc1cc2c(cc1OC)C(C)N(CC(=O)Nc1ccc(S(=O)(=O)N3CCCC3)cc1)CC2 (stereo not drawn) | . | 35µM | .
C=CCn1c(CNC(=O)c2ccco2)nnc1SCC(=O)N1c2ccccc2Sc2ccccc21 | . | 35µM | .
CCOc1ccc(-n2cc(-c3ccccc3)c3c(NCc4ccccc4)ncnc32)cc1 | / | . | .
CCOC(=O)C1CCCN(C(=O)C2CCN(S(=O)(=O)c3c(C)noc3/C=C/c3ccc(C)cc3)CC2)C1 (stereo not drawn) | / | . | .
Cc1ccc(CNc2cc(C)nc3nc(-c4cccc(C)c4)nn23)cc1 | / | ? | .
COc1ccc(C(=O)CSc2nnc(-c3cnccn3)n2Cc2ccco2)cc1 | . | 35µM | .
O=C(CCN1CCOCC1)Nc1ccc(Br)cc1C(=O)c1ccccc1 | . | 25µM | .
Cc1ccc(CN2CCN(Cc3ccc4cc(F)ccc4n3)CC2CCO)o1 (stereo not drawn) | . | 18µM | .
CCCCN(C)C(=O)Cn1c(SCC(=O)Nc2ccc(C)c(C)c2)nc2ccccc21 | / | . | .
CN(C(=O)CSc1nc2ccc(NC(=O)CCc3ccccc3)cc2s1)c1ccccc1 | / | . | .
CCOC(=O)c1cnn2c(C(F)(F)F)cc(-c3ccccc3)nc12 | . | . | .
SMILES | AmpC inh no detg | Sm TGR inh | AmpC inh detg
COc1ccc(NC(=O)/C=C/c2ccccc2)cn1 | . | . | .
Nc1sccc1C(=O)c1ccccc1 | . | 20µM | .
CCOC(=O)c1[nH]c(=O)[nH]c1CSc1ccccn1 | . | 14µM | .
CCc1nn(CC(=O)N(CC)Cc2ccccc2)c(=O)c2cc3occc3n12 | / | . | .
O=C(CSc1nnnn1-c1ccccc1Cl)Nc1ccc2c(c1)OCCO2 | 32µM | . | .
COc1ccccc1OCC(=O)NCc1ccco1 | . | . | .
CC(=O)Nc1sc2c(c1C(c1ccccn1)N1CCCC1)CCCC2 (stereo not drawn) | . | . | .
COc1ccc(C=C2C=C(C(C)(C)C)C(=O)C(C(C)(C)C)=C2)cc1OC | . | 4.5µM | .
COc1ccc(N2CCN(C(CNC(=O)C(=O)NCc3cccnc3)c3cccnc3)CC2)cc1 (stereo not drawn) | / | . | .
Cc1ccc(CNC(=O)CCS(=O)(=O)c2cc(Br)cc3c2N(C(=O)C2CC2)CC3)cc1 | / | . | .
Nc1ccc(S(=O)(=O)NC2(C(F)(F)F)NC(=O)N(c3cccc(Cl)c3)C2=O)cc1 (stereo not drawn) | / | . | .
Cc1sc(-c2cc3ccccc3oc2=O)nc1-c1ccc(Cl)cc1 | / | . | .
COc1ccc(/C=C2\CCc3ccccc3C2=O)cc1OC | . | . | .
CC1CCc2c(sc(NC(=O)Cc3ccccc3)c2C(=O)Nc2ccc(Cl)cc2)C1 (stereo not drawn) | / | . | .
CCOC(=O)c1ccc(N2C(=O)CC(N3CCC(C#N)(c4ccccc4)CC3)C2=O)cc1 (stereo not drawn) | . | 45µM | .
CC(C)(C)OC(=O)N1CCC(c2c(C(=O)NC3CCCCC3)cnn2-c2cccc(Cl)c2)CC1 | / | . | .
Cc1cc2c(cc1S(=O)(=O)Nc1cccc(Cl)c1C)OCCN2C | / | ? | .
CCCCOc1ccc(C(=O)N(Cc2ccc(N(C)C)cc2)Cc2ccco2)cc1 | / | . | .
Cc1nc2sc(C(c3ccco3)N3CCN(C(c4ccccc4)c4ccccc4)CC3)c(O)n2n1 (stereo not drawn) | . | ? | .
COc1cccc2c1Oc1ncccc1N(C(=O)CCC(=O)NCCC(C)C)C2 | / | . | .
O=C1CC(N2CCN(c3ccccc3Cl)CC2)C(=O)N1c1ccc(F)cc1 (stereo not drawn) | . | ? | ?
O=C(CN1CCN(CC(=O)c2ccc(F)cc2)CC1)Nc1ccccc1Cl | . | 14µM | .
Cc1ccc(CN2CCN(Cc3cnn(-c4ccc(F)cc4)c3)CC2CCO)o1 (stereo not drawn) | . | . | .
CCc1ccc(C(=O)c2cn(CC(=O)Nc3cc(F)ccc3F)c3nc(C)ccc3c2=O)cc1 | / | . | .
O=C(CSc1nnc(-c2ccccc2Br)n1-c1ccccc1)c1ccc(F)cc1 | / | . | .
SMILES | AmpC inh no detg | Sm TGR inh | AmpC inh detg
COc1ccc(C(=O)C2CCCN(C(=O)c3ccc(CSC)o3)C2)cc1F (stereo not drawn) | . | 28.2µM | .
Cc1cccc(N2C(=O)NC(=O)/C(=C/c3ccc([N+](=O)[O-])o3)C2=O)c1 | . | 8.9µM | .
CCCCNC(=O)C(CC)Sc1nnc(-c2ccc(F)cc2)c(-c2ccc(F)cc2)n1 (stereo not drawn) | / | . | .
Cc1cc(C(N)=O)c2ccccc2n1 | . | . | .
CCOC(=O)c1ccc(NC(=O)CC2Sc3ncnn3C2=O)cc1 (stereo not drawn) | . | 1.58µM | .
COc1ccc(CN2CCN(Cc3cccn3-c3ncccn3)CC2CCO)c(C)c1C (stereo not drawn) | . | . | .
O=C(COC(=O)C1CCCCC1C(=O)N1CCc2ccccc21)NCc1ccco1 (stereo not drawn) | . | 25µM | ?
CCc1ccccc1NC(=O)c1ccc2[nH]c(C)c(C)c2c1 | / | . | .
COC(=O)C(NC(=O)c1ccc(F)cc1)(Nc1ncc(S(=O)(=O)c2ccc([N+](=O)[O-])cc2)s1)C(F)(F)F (stereo not drawn) | 8.9µM | . | .
